Laboratory results: PubChem BioAssay AID1304 (The Scripps Research Institute Molecular Screening Center, 2008)
Values joined by “and” are separate entries in the source; they are usually repeats but may differ in a detail not shown here. Equal entries are not always repeated. Among all 220,000 compounds or so, about 800 (0.36%) were called active. Rule as the data show it: active = activation above about 33% (passing the limit was not always enough); inactive = the rest. For the sample, actives were picked, then their nearest neighbours and some compounds at random.

These compounds were tested against Neuropeptide Y receptor type 1 (Homo sapiens) (UniProt P25929) (assay: NPY-Y1 receptor potentiators or agonists, primary screen, cell-based (AID 1304;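 also: cells stimulated with NPY at EC10 then isoproterenol at EC100; 0% = low agonist plus stimulus and 100% = saturating agonist plus stimulus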)). Conditions: NPY-Y1 expressing cells, potentiator/agonist activation; at 3.6 µM; hits give high values.
Chain of Neuropeptide Y receptor type 1 (Homo sapiens) (P25929 whole entry, looked up): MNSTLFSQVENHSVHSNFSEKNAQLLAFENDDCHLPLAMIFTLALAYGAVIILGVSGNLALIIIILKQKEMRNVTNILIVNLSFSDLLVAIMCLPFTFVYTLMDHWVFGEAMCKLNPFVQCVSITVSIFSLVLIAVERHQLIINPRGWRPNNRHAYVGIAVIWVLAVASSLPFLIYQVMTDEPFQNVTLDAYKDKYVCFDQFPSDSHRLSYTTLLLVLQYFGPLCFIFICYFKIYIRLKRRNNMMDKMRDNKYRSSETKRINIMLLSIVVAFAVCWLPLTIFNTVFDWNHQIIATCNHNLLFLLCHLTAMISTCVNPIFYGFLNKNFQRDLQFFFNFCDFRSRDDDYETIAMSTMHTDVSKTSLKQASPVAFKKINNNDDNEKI

activation, inactive:
Cc1cc(-c2nnc(CCC(=O)NC(c3ccccc3)c3ccccc3)o2)no1 -1.1%, CC(C)(C)C(=O)NNC(=O)c1ccc(Oc2cc(Cl)cc(Cl)c2)o1 -7.64%, Cc1ccccc1OCC(O)CN1CCN(c2ccccn2)CC1 (stereo not given) 29.6%, CCOC(=O)c1cnc2ccc(F)cc2c1Nc1ccc2c(c1)OCCO2 -7.89%, COCCNC(=O)/C(C#N)=C/c1nc(N(C)C)n(-c2ccc(F)cc2)c1Cl 0.95%, O=C(CN1CCN(c2ccc(O)cc2)CC1)Nc1cc(S(=O)(=O)N2CCOCC2)ccc1Cl -5.24%, O=C(c1cc(-c2ccc(O)cc2)on1)N1CCCc2ccccc21 -13.9%, COc1ccccc1C(c1nnnn1CC1CCCO1)N1CCN(c2ccccc2)CC1 (stereo not given) 12.6%, CN(c1ccccc1)S(=O)(=O)c1ccc(Cl)c(C(=O)OCC(=O)NCc2ccco2)c1 16.8%, O=C(CCn1ccc([N+](=O)[O-])n1)Nc1nccs1 7.17%, CCCCCCCCc1c(O)nc(-n2[nH]c(C)c(CCO)c2=O)[nH]c1=O 11.5%, COc1ccc(C(=O)NCC(=O)N/N=C/c2ccc([N+](=O)[O-])s2)cc1OC 6.89%, O=S(=O)(c1ccc(F)cc1)N1CC=C(c2ccccc2)CC1 -6.53%, CCOc1ccc(NC(=O)CCC(=O)N/N=C/c2ccc([N+](=O)[O-])s2)cc1 19.1%, O=C(CC1SCCNC1=O)Nc1ccc(Cl)c(Cl)c1 (stereo not given) 8.97%, CC(O)c1nc2c(c(=O)n(C)c(=O)n2C)n1C (stereo not given) 11.7%, CCCOCC(O)CC(CC)C(=O)NNC(=S)Nc1ccccc1 (stereo not given) -8.03%, C[C@@H]1NC(=O)c2cc([N+](=O)[O-])cc(F)c2NCCC[C@@H](C(N)=O)NC(=O)[C@H](CC(N)=O)NC1=O 3.2%, CC(=O)c1cccc(NC(=O)Nc2ccc(C)cc2)c1 -1.32%, CC1CCCCC1NC(=O)CN1CCC(O)(c2ccc3c(c2)OCO3)CC1 (stereo not given) 3.89%, CCCCNC(=O)Nc1c(C)cc(SC#N)cc1C -6.72%, O=C(NC1CCN(Cc2ccccc2)CC1)c1ccc(Oc2cc(Cl)cc(Cl)c2)o1 2.83%, O=C(c1cccc(S(=O)(=O)Nc2ccccc2Cl)c1)N1CCN(C(=O)c2ccco2)CC1 0.65%, CC(C)NC(=O)c1ccc(Sc2ccccc2)c([N+](=O)[O-])c1 4.46%, O=c1c(-c2ccccc2)coc2cc(O)ccc12 2.99%, Cc1ccccc1NC(=O)NNC(=O)OC(C)(C)C -4.21%, Cc1ccn(-c2cccc(-n3ccc(C)n3)n2)n1 -27.2%, Cc1cc(Cl)ccc1NC(=S)NCCCN1CCCC1=O 3.39%, Cc1ccc(C)c(Cn2cnc3c(oc4ccccc43)c2=O)c1 -12.5%, COc1ccc(C(=O)COC(=O)c2nn(C)c(=O)c3ccccc23)c(OC)c1 -10.6%, NC(=O)C1(N2CCCCC2)CCN(C(=S)Nc2ccc(Cl)cc2)CC1 -0.45%, Cc1nccn1CCC1CCCCN1C(=O)CCc1nnc(-c2ccsc2)o1 (stereo not given) 5.94%, CCCCC(=O)Nc1cc(C)c2c(=O)oc3ccccc3c2n1 4.38%, CCC(=O)N1c2ccccc2NC2=C(C(=O)CCC2)C1c1ccco1 (stereo not given) 19.7%, Cc1ccc(C(=O)N2CCN(C(=O)N3CCOCC3)CC2)cc1 -5.88%, O=C(Nc1cccc(S(=O)(=O)N2CCCCC2)c1)c1ccc2c(c1)OCO2 -8.28%, Fc1ccc(-c2csc(-c3ccc(C4SCCS4)cc3)n2)cc1F -5.29%, Nc1nc(SCC(=O)NNc2c(Cl)cc(Cl)cc2Cl)n[nH]1 3.91%, CCOC(=O)c1cccc(NC(=O)CN(c2ccc(C)cc2)S(=O)(=O)c2c(C)noc2C)c1 18.8%, O=C(NCCc1csc(-c2ccccc2)n1)c1ccccc1F -10.8%, CC(C)(C)N(Cc1ccccc1)C(=O)COC(=O)CCc1c[nH]c2ccccc12 -4.21%, COC(=O)c1sc(C(F)(F)F)c(-c2ccccc2)c1S(=O)(=O)N(C)C 5.29%, Cc1ccc(N(CC(=O)Nc2cccc(N(C)S(C)(=O)=O)c2)S(C)(=O)=O)cc1 25.3%, Cc1nnsc1C(=O)N/N=C/c1ccccc1Cl -6.23%, CCOc1ncccc1C(=O)N(C)CC(=O)Nc1ccc(F)cc1 -13.4%, CN(C)CCCN(C(=O)COc1ccccc1)c1nc2c(Cl)cccc2s1 -13.9%, CC(=O)c1ccc(-c2nnc(CCC(=O)N(C)Cc3cnc4ccccn34)o2)s1 10.1%, Cc1noc(COc2ccccc2OCc2onc(C)c2Cl)c1Cl -31.2%, O=C(CSc1nnc(-c2ccncc2)n1-c1ccc(Cl)cc1)Nc1ccc(C(=O)O)cc1 -5%, Clc1ccc(C2=CSC3=Nc4cccc5cccc(c45)N23)cc1 -26.6%, O=C(O)C1C2C=CC(O2)C1C(=O)NCCc1cccc(Cl)c1 (stereo not given) 1.36%, O=c1c(/C=N/O)coc2ccc(Cl)cc12 19.5%

activation, active:
COCCn1nnnc1C(c1ccccc1Cl)N1CCN(c2ccccc2OC)CC1 (stereo not given) 89.3%, CC(CCc1ccccc1)NCC(O)c1cccc([N+](=O)[O-])c1 (stereo not given) 107%, COC(=O)c1ccc(NC(=O)CN(c2ccc(C)cc2)S(=O)(=O)c2c(C)n[nH]c2C)cc1 38.8%, Cc1noc(COc2ccccc2OCC(O)CNC(C)(C)C)n1 (stereo not given) 111%, Cc1ccccc1NCC(=O)N/N=C\c1ccc([N+](=O)[O-])s1 39.4%, COc1ccccc1OCCNCC(O)COc1cccc2[nH]c3ccccc3c12 (stereo not given) 107% and 106%, COC(=O)c1ccc(NC(=O)Nc2ccc(C)cc2)cc1 101%, Cc1ccccc1-n1nnc2c(=O)oc3ccccc3c21 65.8%
